Assay outcomes deposited in PubChem BioAssay by The Scripps Research Institute Molecular Screening Center.
Most compounds without a hit are left out; they make up all but 0.83% or so of the library.
LRH-1 inv ag: inverse agonists of human LRH-1 (NR5A2) | HEK293T StAR-luciferase reporter, LRH-1 transfected, 24 h | inhibition, % at 3.6 µM | actives 0.13% (n = 360,000) | AID 602396;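 active = inhibition above the mean inhibition of all tested compounds plus 3 SD, cut at about 73% in these data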
COUP-TFII inh: blocks human COUP-TFII nuclear receptor; inhibition, % at 8.6 µM; HEK293T NGFI-A luciferase reporter, luminescence; actives 0.7% (n = 370,000); P24468;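 active = inhibition above a per-plate cutoff, mean inhibition of test wells between control levels plus 3 SD, cut at about 38% in these data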;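 note: cells cotransfected with COUP-TFII expression vector driving the NGFI-A reporter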
NCOA1 inh: inhibits human SRC1 coactivator | AID 588354 | inhibition, % at 3.6 µM | Q15788 | actives 0.12% (n = 360,000) | HEK293 GAL4-SRC1 luciferase reporter, luminescence;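 active = inhibition above the campaign mean plus 3 SD, with each screening campaign given its own cutoff, cut at about 60% in these data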
SRC2 inh: inhibits human steroid receptor coactivator 2 | AID 651957 | HEK293 GAL4-SRC2 luciferase reporter, luminescence | inhibition, % at 9 µM | actives 0.17% (n = 370,000);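 active = inhibition above the mean inhibition of all tested compounds plus 3 SD, set per campaign, cut at about 52% in these data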
Target sequence (Q15596 whole entry, looked up, the tested form may be a part): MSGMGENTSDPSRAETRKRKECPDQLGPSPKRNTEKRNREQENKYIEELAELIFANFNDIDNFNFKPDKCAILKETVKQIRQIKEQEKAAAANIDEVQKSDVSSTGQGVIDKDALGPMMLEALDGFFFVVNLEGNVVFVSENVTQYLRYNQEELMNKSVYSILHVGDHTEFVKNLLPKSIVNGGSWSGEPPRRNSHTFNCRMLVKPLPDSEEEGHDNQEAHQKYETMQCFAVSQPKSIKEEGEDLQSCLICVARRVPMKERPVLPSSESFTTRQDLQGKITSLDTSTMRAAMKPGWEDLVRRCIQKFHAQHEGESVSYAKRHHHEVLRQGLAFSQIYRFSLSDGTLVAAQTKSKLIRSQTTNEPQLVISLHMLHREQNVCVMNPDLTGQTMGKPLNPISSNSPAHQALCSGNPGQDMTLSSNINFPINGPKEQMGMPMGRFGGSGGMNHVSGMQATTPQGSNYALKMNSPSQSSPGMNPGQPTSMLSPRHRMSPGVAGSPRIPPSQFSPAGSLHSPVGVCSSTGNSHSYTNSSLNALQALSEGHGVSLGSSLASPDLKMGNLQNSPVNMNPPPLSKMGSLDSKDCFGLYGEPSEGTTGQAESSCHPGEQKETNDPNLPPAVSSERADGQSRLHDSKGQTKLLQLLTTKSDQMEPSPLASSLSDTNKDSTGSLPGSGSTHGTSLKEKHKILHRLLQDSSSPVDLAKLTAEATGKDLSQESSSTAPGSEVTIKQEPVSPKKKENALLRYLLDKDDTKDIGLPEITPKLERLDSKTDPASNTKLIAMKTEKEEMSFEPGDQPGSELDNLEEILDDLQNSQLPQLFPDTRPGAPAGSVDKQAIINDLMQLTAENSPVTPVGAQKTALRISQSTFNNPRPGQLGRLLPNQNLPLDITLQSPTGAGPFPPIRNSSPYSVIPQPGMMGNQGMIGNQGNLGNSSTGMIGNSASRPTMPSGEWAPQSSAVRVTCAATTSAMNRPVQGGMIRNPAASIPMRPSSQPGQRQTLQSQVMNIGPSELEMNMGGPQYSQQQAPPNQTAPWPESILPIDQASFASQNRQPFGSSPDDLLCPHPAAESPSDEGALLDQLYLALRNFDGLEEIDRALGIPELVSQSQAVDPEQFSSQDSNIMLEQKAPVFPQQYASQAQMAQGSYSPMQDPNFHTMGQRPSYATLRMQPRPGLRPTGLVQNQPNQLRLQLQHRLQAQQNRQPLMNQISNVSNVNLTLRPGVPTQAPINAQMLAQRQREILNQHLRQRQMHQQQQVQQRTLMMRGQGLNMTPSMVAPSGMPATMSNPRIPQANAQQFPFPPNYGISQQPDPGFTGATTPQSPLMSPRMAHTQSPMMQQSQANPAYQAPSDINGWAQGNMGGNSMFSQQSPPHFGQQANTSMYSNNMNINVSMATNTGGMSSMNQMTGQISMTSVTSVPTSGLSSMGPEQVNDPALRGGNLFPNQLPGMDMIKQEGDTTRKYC
SRC3 inh: human NCOA3 inhibition. Q9Y6Q9. HEK293 GAL4-SRC3 luciferase reporter, luminescence. inhibition, % at 3.6 µM. actives 0.17% (n = 360,000);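 active = inhibition above a per-campaign cutoff, the mean of all compounds plus 3 SD, cut at about 60% in these data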;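 note: higher means less SRC3-driven luciferase light from the GAL4 reporter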
Gal4-VP16 ctr: VP16 inhibition counter-screen for COUP-TFII. shares compounds with COUP-TFII inh. HEK293 Gal4-VP16 luciferase reporter, luminescence. inhibition, % at 8.5 µM. actives 25% (n = 2,500). AID 687007; in the data active = inhibition above about 13%
NR2F2 inh conf: COUP-TFII (NR2F2) inhibition, confirmation assay. shares compounds with COUP-TFII inh. HEK293 NGFI-A luciferase reporter, luminescence. inhibition, % at 8.5 µM. actives 45% (n = 2,500). AID 687008;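 active = mean inhibition over three repeats above a set limit taken from the earlier primary screen, cut at about 38% in these data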
Hits are given with their value; n = inactive; x = no result shown.

SMILES | LRH-1 inv ag | COUP-TFII inh | NCOA1 inh | SRC2 inh | SRC3 inh | Gal4-VP16 ctr | NR2F2 inh conf
CC(C)CC[n+]1ccccc1/C=C/c1ccc(N(C)C)cc1 | 91 | 86 | n | n | 76 | 26 | 85
COc1ccc(C(=O)Nc2ccc(C)cn2)c(OC)c1 | n | 54.9 | n | 56.4 | n | 13.8 | n
c1ccc2c(c1)Nc1cc3ccccc3cc1S2 | n | n | n | n | n | x | x
Cc1cc(-c2ccccc2)n2ncc(-c3ccccc3)c2n1 | n | n | n | n | n | x | x
O=C(Cn1cnc2ccccc21)Nc1ccc(SC(F)F)cc1 | n | 69.7 | n | n | n | n | 45.9
COc1ccc(CCNC(=O)c2ccc(CS(=O)(=O)c3ccc(Cl)cc3)o2)cc1OC | n | 49 | n | n | n | n | n
O=C1C(=O)N(CCN2CCOCC2)C(c2ccccn2)/C1=C(/O)c1ccc(F)cc1 (stereo unspecified) | n | n | n | n | n | x | x
CCOC(=O)c1ccc(NC(=O)c2nc(S(=O)(=O)Cc3ccccc3)ncc2Cl)cc1 | n | n | n | n | n | x | x
O=C(N/N=C/c1ccccc1)c1ccc(CN2C(=O)c3cccc4cccc2c34)cc1 | n | n | n | n | n | x | x
Cc1cc(C(=O)CN2C(=O)NC(C)(c3ccccc3)C2=O)c(C)n1CC1CCCO1 (stereo unspecified) | n | x | n | x | n | x | x
COc1cccc(NS(=O)(=O)c2ccc3c(c2)CCN3C(C)=O)c1 | n | n | n | n | n | x | x
CCc1nc2ccc(C(=O)Nc3cccc(NS(C)(=O)=O)c3)cn2c1N(C)C(=O)Cc1ccccc1 | n | n | n | n | n | x | x
O=C(NC1CCCCCCC1)c1cc(COc2ccc3ncccc3c2)on1 | n | 62 | n | n | n | n | 63
CC(=O)Nc1ccc(-c2csc(Nc3cc(C)ccn3)n2)cc1 | n | 52.7 | n | n | n | n | n
CCc1nc2ccc(C(=O)Nc3cc(-c4ccccc4)ccc3OC)cn2c1N(C)Cc1nccs1 | n | 50.0 | n | n | n | n | n
O=[N+]([O-])c1cncc2[nH]cnc12 | x | n | x | n | x | x | x
CC(=O)c1c(C)[nH]c(C(=O)OCC(=O)Nc2cccc(S(=O)(=O)N3CCCC3)c2)c1C | n | 65.6 | n | n | n | n | n
O=C(c1ccco1)N1CCN=C1SCc1ccc(F)cc1 | n | 58 | n | n | n | n | n
N#CCC[C@H]1CC[C@]2(CCCN(C(=O)C3CCCC3)C2)O1 | x | n | x | n | x | x | x
c1ccc(Nc2ncnc3sc4c(c23)CCC4)cc1 | n | n | n | n | n | x | x
COc1ccc2cc3cc(C(=O)Nc4ccc5c(c4)OCCO5)oc3nc2c1 | n | n | n | n | n | x | x
CC(=O)N1CCc2cc(S(=O)(=O)NCCC3=CCCCC3)ccc21 | n | 47 | n | n | n | n | n
CC(=O)Nc1ccc(Nc2cc(C)nc3c(-c4ccccc4)cnn23)cc1 | n | 42.1 | n | n | n | n | 42.5
CCCCCCN1CCS(=O)(=O)N(Cc2ccc(Cl)cc2)C(C(=O)OC)C1 (stereo unspecified) | x | n | x | n | x | x | x
COc1cccc(CNC(=O)[C@H]2CCCN2C(=O)[C@H]2CCCN2C(=O)N2CCCCC2)c1 | x | n | x | n | x | x | x
SMILES | LRH-1 inv ag | COUP-TFII inh | NCOA1 inh | SRC2 inh | SRC3 inh | Gal4-VP16 ctr | NR2F2 inh conf
COc1ccccc1OCc1ccc(C(=O)NC(C)(C)C)o1 | n | n | n | n | n | x | x
CCc1ccc(C(=O)Nc2nc3ccccc3[nH]2)cc1 | n | 74 | n | 68 | n | n | n
CC(=O)Nc1ccc(NC(=O)CSc2nnc(-c3n[nH]c4c3CCC4)n2N)cc1 | x | n | x | n | x | x | x
O=C(Nc1nc(-c2ccccc2)cs1)c1ccccc1NS(=O)(=O)c1ccc(F)cc1 | 75.1 | 55.1 | n | n | n | n | n
CCCNC1=C(N(C(C)=O)c2cccc(F)c2)C(=O)c2ccccc2C1=O | 79 | 57 | n | 58 | n | n | n
COc1ccc(/C=C/C(=O)Nc2ccc(C)c(S(=O)(=O)N3CCOCC3)c2)cc1 | n | 68 | n | n | n | n | n
COc1ccc(Cl)c(-c2cc(C(=O)Nc3ccc(C)c(NS(C)(=O)=O)c3)[nH]n2)c1 | n | n | n | n | n | x | x
C=CCN(C(=O)[C@@H](C)[C@@H](O)c1ccc(Cl)cc1)c1ccccc1 | x | n | x | n | x | x | x
COCCn1c(C)cc(C(=O)CSc2nnnn2C2CCCC2)c1C | n | 59 | n | n | n | 35 | 68
CCC(=O)N(Cc1ccccc1)c1ccccc1C(=O)Nc1cc(OC)ccc1OC | x | n | x | n | x | x | x
CC(C)CN1C(=O)[C@]2(CC(=O)N(C)C2c2ccccc2)c2cc(-n3cc(CO)nn3)ccc21 (stereo partly specified) | x | n | x | n | x | x | x
c1ccc2c(c1)OCC(CNCC1COc3ccccc3O1)O2 (stereo unspecified) | n | n | n | n | n | x | x
COc1cccc(OC)c1C(=O)N1CCN(Cc2ccc3c(c2)OCO3)CC1 | n | n | n | n | n | x | x
COC(=O)Cc1ccc(NC(=O)c2ccc(C(C)(C)C)cc2)cc1 | n | 95 | n | 83 | n | 83 | 93
O=C(Nc1ccccc1)C1=C[C@H](C2CCCCC2)C[C@H](OCCCCO)O1 | n | n | n | n | n | x | x
NC1=NS(=O)(=O)Nc2ccccc21 | x | n | x | x | x | x | x
c1ccc(CCc2nc(-c3ccc(-n4cccc4)cc3)no2)cc1 | n | n | n | n | n | x | x
COc1ccc([C@H]2CC(=O)C=C(c3ccnc4ccc(Cl)cc34)C2)cc1 | n | 68.9 | n | n | n | n | 64.9
CN(Cc1ccc(OCC(O)CN2CCCCC2)cc1)Cc1ccnc2ccccc12 (stereo unspecified) | n | 59 | n | n | n | n | 44
Cc1cccc(-n2ncc3c2CCCC3NC(=O)C2(C(N)=O)CC2)c1C (stereo unspecified) | n | 65.7 | n | n | n | n | 51.6
CC(C)CC(N)c1csc(Nc2ncccn2)n1 (stereo unspecified) | n | 43 | n | n | n | n | n
COC(=O)c1cc(NC(=O)Cc2ccc(OC)c(OC)c2)cc(C(=O)OC)c1 | n | n | n | n | n | x | x
Cc1nc(C)c(-c2ccc(SCC(=O)Nc3cccc(F)c3)nn2)s1 | n | 47 | n | n | n | n | n
CC(C)CNc1ncnc2c1ncn2[C@H]1CN(Cc2ccncc2)C[C@@H](CO)O1 | n | n | n | n | n | x | x
FC(F)(F)c1cccc(NC(=S)N(CCCN2CCCC2)Cc2cccn2Cc2ccc(Cl)cc2)c1 | n | 38 | n | n | n | n | n
COc1ccc(Cl)cc1-c1cc(C(=O)Nc2ccc(C)c(NS(C)(=O)=O)c2)[nH]n1 | n | 38.1 | n | n | n | n | n
